The list is not random: actives were taken first. Their share in the collection is about 4.1%.
hgDAF-12 ag – hgDAF-12 agonism, primary luciferase screen. 370,000 tested, 1.8% active. activation, % at 6.8 µM. HEK293 GAL4-hgDAF12 UAS-luciferase reporter, agonist luminescence; normalized to butyrate control;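 active means activation above a cutoff set at the mean of all screened compounds plus 3 SD, cut at about 10% in these data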;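 further: 0% = DMSO wells and 100% = sodium butyrate wells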
DAX1 inh-1 – inhibitors of DAX1 repression of SF-1 activated StAR promoter. HEK293T StAR-luciferase reporter, SF-1/DAX-1 repression relief. AID 652010. 370,000 tested, 1.1% active. inhibition, % at 6.8 µM;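 active means inhibition above the mean over all tested compounds plus 3 SD, cut at about 3.6% in these data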;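 further: 0% = DAX-1 cells with DMSO and 100% = cells lacking DAX-1 with DMSO; higher inhibition means more luminescence from relief of DAX-1 repression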
hcDAF12 agonist – activates DAF-12 receptor from parasite H. contortus; HEK293 hcDAF-12 lit1-tk-luc reporter, luminescence; 0% DMSO, 100% Δ7-dafachronic acid; 370,000 tested, 1.4% active; activation, % at 6.8 µM;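 active means activation above the mean of all tested compounds plus 3 SD, cut at about 5.5% in these data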;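 further: 100% = response to 3 µM Δ7-dafachronic acid high control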
DAX1 inh-2 – inhibits human nuclear receptor DAX1. P51843. HEK293 Gal4-DAX1 luciferase reporter, luminescence. inhibition, % at 6.75 µM. 340,000 tested, 0.99% active. AID 504766;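 active means inhibition above the mean over all tested compounds plus 3 SD, cut at about 4.2% in these data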;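 further: 0% = DAX1-transfected cells with DMSO and 100% = empty-vector control cells with DMSO; inhibition shows as a rise in luminescence from relieved DAX1 repression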
Target sequence (P51843 207-470 limits assumed): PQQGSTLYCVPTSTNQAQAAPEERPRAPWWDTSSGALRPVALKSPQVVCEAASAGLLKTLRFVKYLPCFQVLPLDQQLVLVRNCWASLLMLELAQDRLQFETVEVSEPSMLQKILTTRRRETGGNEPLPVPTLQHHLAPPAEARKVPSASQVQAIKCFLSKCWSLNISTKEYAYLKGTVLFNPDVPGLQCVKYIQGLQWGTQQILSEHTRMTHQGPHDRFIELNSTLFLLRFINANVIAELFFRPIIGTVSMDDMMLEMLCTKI
ssDAF-12 act – activators of S. stercoralis DAF-12 nuclear receptor | HEK293 ssDAF-12/GRIP1 lit1-tk-luc reporter, luminescence; % of 3 µM dafachronic acid response | activation, % at 6.8 µM | 370,000 tested, 1% active;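 active means activation above the mean over all tested compounds plus 3 SD, cut at about 0.9% in these data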;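 further: 0% = DMSO-only wells and 100% = 3 µM delta7-dafachronic acid wells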
An asterisk follows results filed as active; x = not tested or not shown.

SMILES	hgDAF-12 ag	DAX1 inh-1	hcDAF12 agonist	DAX1 inh-2	ssDAF-12 act
O=c1[nH]c2ccccc2nc1-c1cccs1	4	1	2	0	0
CC(=O)c1cc2c(cc1N/C(=N/S(=O)(=O)c1ccccc1)c1ccc(Cl)cc1)OCO2	1	0	4	0	1.6*
O=C(/C=C/c1ccc(Cl)cc1Cl)N1CCc2ccccc21	13*	2	5	0	0
Cc1cc(C(=O)N/N=C/c2ccncc2)c(C)o1	1	0	-1	4.8*	-1
Cc1ccc(Cl)cc1NC(=O)CCC(=O)Nc1cc(Cl)ccc1C	-2	0	-2	0	-1
Cc1nn(-c2ccccc2)c(N)c1N=Nc1cccc(S(=O)(=O)N2CCOCC2)c1	-3	-1	-3	-1	-2
CCC(Cc1ccccc1)NC(=O)Cn1ncc2ccsc2c1=O (stereo not drawn)	11*	0	5.9*	0	1.0*
Cc1ccc(NC(=S)NNC(=O)CSc2nc3ccccc3c(=O)n2-c2ccc(Cl)cc2)cc1	-1	-1	-1	x	-1
NC(=O)c1sc(=S)n(-c2ccc(Br)cc2)c1N	1	-1	6.5*	1	0
Cc1ccc(S(=O)(=O)NCC2CN(S(=O)(=O)c3ccc(C)cc3)c3ccccc3C(=O)N2c2ccc(F)cc2)cc1 (stereo not drawn)	-2	x	-1	x	-2
CNc1c(C(=O)O)ccc2c1C(=O)c1ccccc1C2=O	-3	0	-3	-2	-1
Cc1ccc(-c2nc3ncccc3o2)cc1N	7	1	5.8*	0	-1
CC(=O)c1oc2ccccc2c1NC(=O)CCCN1C(=O)c2ccccc2C1=O	6	4	5.8*	0	0
Cc1nc2ccccn2c1C(=O)Nc1ccc(Cl)cc1	8	1	3	-1	-1
C=CS(=O)(=O)N(Cc1nnn(Cc2ccccc2)c1Br)[C@@H](CC(C)C)C(=O)OC	-2	-3	-2	x	-2
Cc1ccc(CNS(=O)(=O)c2cc3c(cc2C)N(C)CCO3)cc1	1	-1	3	1	-1
Cc1ccc2ncccc2c1	0	0	-2	0	0
COc1ccc(CC(=O)Nc2ccc(/C(C)=N/NC(=O)c3ccc(OC)cc3OC)cc2)cc1	2	0	-2	0	0
COc1cc(SC)ccc1C(=O)Nc1ccc(C)cc1C	10	2	0	3	0
CC(=O)Nc1sc2c(c1-c1nc(-c3ccccc3)cs1)CCN(C(C)C)C2	6	x	6.3*	x	0
COc1ccc(N2CCN(C(=O)c3cc4c(-c5ccc(Cl)cc5)nn(C)c4s3)CC2)cc1	-3	0	6.0*	2	0
COc1ccccc1NC(=O)CCNS(=O)(=O)c1ccc2c(c1)CCN2C(C)=O	0	-1	-1	0	-1
CCOc1ccc(NC(=S)NCc2ccc3c(c2)OCO3)cc1	0	0	0	5.5*	0
Cc1nn(Cc2ccccc2)c(Cl)c1/C=N/NC(=O)c1cccnc1	0	1	0	-1	15*
C=CCNc1oc(/C=C/c2ccccc2)nc1C#N	9	3.9*	5	3	0.9*
SMILES	hgDAF-12 ag	DAX1 inh-1	hcDAF12 agonist	DAX1 inh-2	ssDAF-12 act
O=C(CSc1nnc(-c2ccccc2F)n1-c1ccccc1)c1ccc2ccccc2c1	3	0	-1	x	-1
Clc1cccc(-c2nc3c4ccccc4ccn3c2CC2CCCCC2)c1	3	2	4	x	1.1*
Cc1c(/C=C/C(=O)c2ccc(C(C)C)cc2)cnn1C	2	-1	-2	0	-2
CC(=O)Nc1cccc(C(C)C2=CCCCC2)c1 (stereo not drawn)	4	0	-1	x	-1
c1ccc(-c2ccccc2-c2nc(-c3cccnc3)no2)cc1	-1	-1	-2	0	-1
CCOC(=O)c1[nH]c(C)c(C(=O)Nc2ccccc2F)c1C	10	-1	1	-1	-1
O=C(Nc1nc(=O)c2ccccc2s1)c1ccccc1	9	2	5	1	0
COc1ccc(-c2cc(=O)oc3cc(OCC(=O)NCc4ccccn4)ccc23)cc1	-1	0	4	5.7*	-1
COC(=O)C1CN(Cc2ccc(F)cc2)CCS(=O)(=O)N1Cc1ccc(C)cc1 (stereo not drawn)	-2	-1	-1	x	-2
Cc1nn(-c2ccccc2)cc1/C=N/O	4	1	-1	5.2*	-1
Cc1cc(=O)[nH]c(=S)n1-c1ccccc1	9	2	2	0	0.9*
COc1cccc(NC(=O)C2=COCCO2)c1	2	3.7*	4	3	-1
COc1cccc(NC(=O)CN(C)C(=O)c2cc3c(s2)CCCCC3)c1	0	-1	-1	0	-1
Cc1ccc(-c2cc3nc(NCCc4ccncc4)n(C)c(=O)c3s2)cc1	10	4.0*	1	x	0
Clc1ccccc1Cn1ccc2ccc(-c3ccc4ccn(Cc5ccccc5Cl)c4c3)cc21	0	-1	-2	x	-1
Cn1cc(C(=O)Nc2ccc3c(c2)CCC3)cn1	8	2	1	2	0
CCc1ccc(CCNC(=O)OC2CC3CC2[C@H]2CCCCN2C3)cc1 (stereo partly drawn)	0	2	1	x	0
COc1ccc([N+](=O)[O-])cc1NS(=O)(=O)c1cccc(C(=O)O)c1	1	0	-2	4	-1
CN(C)C(=O)c1c(NC(=O)c2ccco2)sc2c1CCCCC2	1	0	-2	0	-1
CC1CCCC(C)N1CCCNC(=O)c1ccc2nc(N3CCCCC3)sc2c1 (stereo not drawn)	9	3.8*	2	2	-1
N#Cc1ccc(-c2nc3c4ccccc4ccn3c2Cc2cccc(Cl)c2)cc1	11*	0	3	x	-1
COC(=O)Cc1ccc(N(Cc2ccccc2F)S(=O)(=O)c2ccc(C)cc2)cc1	1	0	0	-1	-2
CCn1c(=O)c(C(=O)Nc2ccccc2F)c(O)c2ccccc21	5	1	6.2*	1	0
Cc1nc(SCC(=O)N2CCCC2=O)c2c(C)c(C)sc2n1	1	0	-1	1	-1
CCOC(=O)c1sc2nc3c(SCCC#N)cc(C(=O)c4cc(F)ccc4O)cn3c(=O)c2c1C	4	1	4	0	1.5*
CCc1ccc(C(=O)/C=C/Nc2ccc(S(=O)(=O)Nc3onc(C)c3C)cc2)cc1	11*	1	2	0	0
Cn1cc(C(=O)N2CCc3ccccc32)cn1	5	2	6.5*	2	1.2*
Cn1c(SCC(=O)NCCc2ccccc2)ncc(C(=O)Nc2ccc(F)cc2)c1=O	2	2	3	0	0.9*

Screens: PubChem, The Scripps Research Institute Molecular Screening Center
